In ChEMBL document CHEMBL1201862, “PubChem BioAssay data set” (2004):
Hit rate of the full screen: of about 400,000 compounds, about 2,100 (0.53%) were called active. Another 14% or so got no clear call; they are omitted. The sample holds actives, similar compounds and a random draw of the others, so the mix is not that of the screen. How the calls were made is not given here.

target: Ataxin-2 (Homo sapiens) (UniProt Q99700); assay: qHTS for Inhibitors of ATXN expression.; assay type: functional
Sequence (Q99700 whole entry): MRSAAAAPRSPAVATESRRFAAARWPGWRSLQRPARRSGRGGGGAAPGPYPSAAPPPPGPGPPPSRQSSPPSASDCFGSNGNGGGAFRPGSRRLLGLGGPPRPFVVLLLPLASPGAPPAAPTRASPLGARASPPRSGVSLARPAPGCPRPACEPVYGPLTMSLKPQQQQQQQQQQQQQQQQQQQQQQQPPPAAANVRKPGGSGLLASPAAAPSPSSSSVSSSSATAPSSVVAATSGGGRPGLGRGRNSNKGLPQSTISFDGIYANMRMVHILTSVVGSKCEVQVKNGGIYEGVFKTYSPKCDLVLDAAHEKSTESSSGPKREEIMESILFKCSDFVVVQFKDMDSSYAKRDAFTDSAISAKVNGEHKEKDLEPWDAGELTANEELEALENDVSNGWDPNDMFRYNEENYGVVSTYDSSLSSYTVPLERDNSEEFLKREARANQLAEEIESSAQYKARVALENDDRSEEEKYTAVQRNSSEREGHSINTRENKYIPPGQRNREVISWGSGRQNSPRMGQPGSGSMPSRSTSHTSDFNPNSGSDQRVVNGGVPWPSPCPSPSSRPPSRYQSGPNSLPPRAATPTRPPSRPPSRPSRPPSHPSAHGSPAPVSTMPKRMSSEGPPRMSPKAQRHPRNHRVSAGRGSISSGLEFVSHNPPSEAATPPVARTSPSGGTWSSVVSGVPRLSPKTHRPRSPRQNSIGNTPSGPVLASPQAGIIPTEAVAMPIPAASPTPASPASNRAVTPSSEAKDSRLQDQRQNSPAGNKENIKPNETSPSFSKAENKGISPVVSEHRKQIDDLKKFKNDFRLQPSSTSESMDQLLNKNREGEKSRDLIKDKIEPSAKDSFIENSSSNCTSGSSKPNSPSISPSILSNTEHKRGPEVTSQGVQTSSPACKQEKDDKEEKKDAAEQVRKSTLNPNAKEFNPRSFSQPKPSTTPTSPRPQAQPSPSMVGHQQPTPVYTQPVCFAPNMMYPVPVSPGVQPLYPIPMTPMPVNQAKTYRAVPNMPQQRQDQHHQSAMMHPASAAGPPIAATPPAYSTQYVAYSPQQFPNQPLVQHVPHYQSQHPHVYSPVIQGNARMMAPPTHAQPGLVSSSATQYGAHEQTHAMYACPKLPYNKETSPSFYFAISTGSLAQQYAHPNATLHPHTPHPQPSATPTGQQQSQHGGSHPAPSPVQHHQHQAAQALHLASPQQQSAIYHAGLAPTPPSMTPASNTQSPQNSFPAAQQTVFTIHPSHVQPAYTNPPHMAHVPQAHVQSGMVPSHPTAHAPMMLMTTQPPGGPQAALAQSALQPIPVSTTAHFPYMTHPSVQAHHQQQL

Row | Structure (SMILES) | Potency
1 | Cc1ccc(S(=O)(=O)N2CC3(O)CN(C(=O)OC(C)C)N(C(=O)OC(C)C)CC3(OC(=O)NCc3ccccc3)C2)cc1 (stereo not drawn) | 22.4 µM (active)
2 | COCc1cc(O)nc(SCCS(=O)(=O)c2ccc(Cl)cc2Cl)n1 | 11.2 µM (active)
3 | COc1ccc(-c2cc(-c3cccs3)c(C#N)c(SCC(=O)NCc3ccccc3OC)n2)cc1 | 35.5 µM (active)
4 | COc1ccc2[nH]cc(/C=C/C(=O)c3ccccc3)c2c1 | inactive
5 | CCCSc1nnc(NC(=O)c2sc3nc(-c4cccs4)ccc3c2N)s1 | inactive
6 | CCCCC[C@@H](C)N1C[C@H](COCc2ccccc2)Oc2cc(N3CCC[C@H]3CO)ccc2S1(=O)=O | 10 µM (active)
7 | COc1cccc(C(c2nnnn2C2CCCC2)N2CCN(C/C=C/c3ccccc3)CC2)c1OC (stereo not drawn) | 17.8 µM (active)
8 | O=C1OCCN1C(=O)[C@H]1[C@H](c2ccc(Cl)cc2)C(c2ccccc2)=NN1c1ccc(Br)cc1 | inactive
9 | CSCCC(NC(=O)COc1ccccc1)C(=O)N(C)Cc1ccc(Cl)cc1Cl (stereo not drawn) | inactive
10 | Cc1ccc(S(=O)(=O)N2CCN(C(=O)c3cc(S(=O)(=O)N4CCOCC4)c(Cl)cc3Cl)CC2)cc1 | inactive
11 | COc1ccc(OC)c([N+]2=C3SCCCN3C(O)(c3ccccc3)C2)c1 (stereo not drawn) | inactive
12 | CCOCCCn1/c(=N/C(=O)c2cccs2)c(C#N)cc2c(=O)n3ccccc3nc21 | inactive
13 | COc1ccc2c(c1)CCc1cn3ncc(C#N)c3nc1-2 | inactive
14 | COc1ccc(-c2c(C)c3ccc(O)c(CN4CCCCC4C)c3oc2=O)cc1OC (stereo not drawn) | inactive
15 | COc1ccccc1N1CCN(C2CCCN(C(=O)c3csc(C)n3)C2)CC1 (stereo not drawn) | inactive
16 | O=c1c2ccccc2n(CC(O)CN2CCCCC2)c2ccccc12 (stereo not drawn) | inactive
17 | CCCCCOc1ccc(Br)cc1CSC(=N)N | 35.5 µM (active)
18 | CC(C)CC(=O)NC(=S)Nc1nc(-c2ccc(Cl)cc2)cs1 | inactive
19 | CCNC(=O)N1CCN(S(=O)(=O)c2ccc3c(c2)OCCCO3)CC1 | inactive
20 | COc1ccccc1C1C=C(c2ccc(Cl)cc2)Nc2nc(N3C(=O)CCC3=O)nn21 (stereo not drawn) | inactive
21 | CC1CCC2C(=O)N(c3ccc(C(=O)Oc4cccc5cccnc45)cc3)C(=O)C2C1 (stereo not drawn) | inactive
22 | CC1CCN(Cc2cc(=O)oc3cc(O)c(Cl)cc23)CC1 | inactive
23 | CC(=O)N1c2ccc(S(=O)(=O)NCCC(=O)Nc3ccc(Cl)cc3)cc2CC1C (stereo not drawn) | inactive
24 | COc1cc(O)c(C(=O)/C=C/c2ccccc2)c(OC)c1 | 35.5 µM (active)
25 | N#CCCn1nc(-c2ccc(Br)cc2)cc1Nc1ccccc1NC(=O)C(F)(F)F | inactive
26 | CCOC(=O)C1CCN(C(=O)C(C)Oc2ccc(Br)cc2)CC1 (stereo not drawn) | inactive
27 | CCc1nnc(NS(=O)(=O)c2ccc(NC(=O)c3cccc(Cl)c3)cc2)s1 | inactive

Row | Structure (SMILES) | Potency
28 | CCc1ccc(NC(=O)COc2ccc(/C=C(/C#N)c3nc4ccccc4[nH]3)cc2OC)cc1 | inactive
29 | c1ccc(-c2cn3nc(-c4ccccc4)c(-c4ccccc4)nc3n2)cc1 | inactive
30 | Cc1ccc(Nc2nc(-c3ccccc3)cs2)nc1 | inactive
31 | O=C(Nc1nc2c(s1)CN(Cc1ccccc1)CC2)C1CCCC1 | inactive
32 | CC1=NN2C(=N)/C(=C\c3cc(C)n(-c4ccc(C)cc4)c3C)C(=O)N=C2S1 | inactive
33 | Cn1cc(/C=N/Nc2ccccc2)c2ccccc21 | inactive
34 | CCOc1ccc2nc3ncccc3c(O)c2c1 | inactive
35 | Cc1ccnc2c1ccc1c(C)ccnc12 | 5.32 µM (active)
36 | O=C(Cn1c2ccccc2c(=O)c2ccccc21)N/N=C/c1ccc(N2CCCC2)c([N+](=O)[O-])c1 | 39.8 µM (active)
37 | CN(C)C=O.CN(C)c1ccc(/C=C/c2nc3ccccc3c(=O)n2-c2ccc(C(=O)O)cc2)cc1 | inactive
38 | CCOC(=O)c1sc2nc(C3CC3)cc(-c3ccc(F)cc3)c2c1N | inactive
39 | CCc1ccc([C@@H]2CC=C(C(=O)O)[C@H](c3ccc(C(C)(C)C)cc3)N2S(=O)(=O)c2ccc(C)cc2)cc1 | 35.5 µM (active)
40 | COc1cc(N(C(C)=O)c2ccc(O)cc2)c2ncccc2c1 | inactive
41 | Cc1ccc(-c2ccc(S(=O)(=O)Nc3cccnc3)cc2)cc1 | inactive
42 | CCN(CC)c1ccc2cc(C=O)c(=O)oc2c1 | inactive
43 | COc1ccc2oc(=O)c(-c3nnc(N)s3)cc2c1 | inactive
44 | CSc1nsc(SCC(=O)NCc2ccc(C)cc2)n1 | inactive
45 | CCOC(=O)C1CCCN(C(=O)c2sc3nc4n(c(=O)c3c2C)CCC4)C1 (stereo not drawn) | inactive
46 | COC(=O)C1=CN(C)C=C(C(=O)OC)C1c1ccccc1Cl | inactive
47 | CCc1nc2c(OCCC3CCCCC3)cccn2c1N(C)C(=O)C1CC1 | 35.5 µM (active)
48 | COc1cccc(OC)c1-c1nn2c(-c3cc(-c4ccccc4)[nH]n3)nnc2s1 | 31.6 µM (active)
49 | Cc1ccc(C(=O)Nc2nc(C(N)Cc3ccc(C(F)(F)F)cc3)cs2)cc1 (stereo not drawn) | 39.8 µM (active)
50 | Cc1cc(-c2nnc(S)n2/N=C/C(Br)=C/c2ccccc2)[nH]n1 | 14.1 µM (active)
51 | CC(C)CCn1c(=O)c2ccccc2n2c(S)nnc12 | inactive
52 | CCOC(=O)N1CCN(C(=O)c2cccn3c(=O)c4cc(Br)ccc4nc23)CC1 | inactive
53 | Cc1cs/c(=N\c2cccnc2)n1Cc1ccco1 | inactive
